Screening data (PubChem)
Compounds with a hit are over-represented: about 3% of the library has one in this group of screens.
esBAF inh: inhibitors of esBAF chromatin remodeling in mouse ES cells | Bmi1-luciferase knock-in reporter, 24 h; 100% = twice the neutral-well signal | reporter increase, % at 12.5 µM | 350,000 tested, 2% active; in the data active means activation above about 40%; inconclusive means no clear call, values can overlap the other calls;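 further: a rise in the Bmi1 reporter signal indicates esBAF inhibition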
Vif imaging: blocks HIV Vif function; HEK293T cells, Vif self-association by quenched fluorescence, imaging, 24 h; inhibition, % at 7.49 µM; 340,000 tested, 0.35% active; in the data active means inhibition above about 50%, passing the limit was not always enough; inconclusive means no clear call, values can overlap the other calls; inactive means below about 31%
MITF TRPM1 HTS: MITF TRPM1 promoter activation in melanoma cells. activation, % at 12.5 µM. SK-MEL-5 TRPM1-promoter luciferase, 24 h; % of positive control, neutral wells = 0. 300,000 tested, 0.75% active;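 active means mean activation of at least 80% with every replicate also reaching 80%; inconclusive means mean reaches 80% but some replicate falls short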
Wnt act: Wnt/beta-catenin pathway activation; Wnt/beta-catenin reporter cell assay, activator, plate reader; activation, % at 9.35 µM; 300,000 tested, 1.2% active; AID 743398; in the data active means activation above about 30%, passing the limit was not always enough; inconclusive means no clear call, values can overlap the other calls
PfHsp90 set2: reduces growth (ATP signal) of yeast expressing P. falciparum Hsp90 | S. cerevisiae expressing PfHsp90, BacTiter-Glo ATP, 48 h; yeast lacking PDR1 and PDR3 efflux regulators | 310,000 tested, 0.32% active | AID 504621 | inhibition, % at 9.4 µM;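 active means every replicate shows inhibition above about 80%, whatever the replicate mean, limit read from the data; inconclusive means mean inhibition reaches the set limit but some replicate falls short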
Glyco luc inh: blocks N-linked glycosylation in D54 reporter cells; D54 ERlucT glycosylation luciferase reporter, 24 h; percent of 100 nM tunicamycin response; reporter increase, % at 12.5 µM; 360,000 tested, 0.23% active;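 active means mean luciferase reporter signal, scaled so untreated is 0 and the glycosylation-blocking control 100, at or above a set limit in every replicate; inconclusive means mean reaches the limit but not every replicate does; inactive means mean below the limit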;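 further: luciferase carries N-glycosylation sites so blocking glycosylation raises the light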
Of the large screens only hits and unclear results are named; the others gave an inactive call.

CC1(CC(=O)Nc2ccccc2)NC(=S)N(c2ccccc2)N1 (stereo not drawn)	esBAF inh 29
CC(=O)Nc1ccc(N/C=C/C(=O)c2ccc(Cl)cc2)cc1	esBAF inh 58.6 (no result: MITF TRPM1 HTS)
O=C(NCCSCc1ccco1)Nc1cccc(Cl)c1	none (no result: Vif imaging, Wnt act)
Cc1c(NC(=O)c2csc3c2CCCC3)c(=O)n(-c2ccccc2)n1C	none
Cc1ccc(C(=O)Nc2nnc(Cc3ccccc3)s2)cc1	none
CCCCCc1ccc(-c2ccc(OC)cc2)nc1	esBAF inh 98.0, MITF TRPM1 HTS 96.9
O=C(COc1ccccc1Cl)Nc1ccc(Cl)cn1	Wnt act 52 (no result: MITF TRPM1 HTS, PfHsp90 set2)
Cc1ccc(C(C[N+](=O)[O-])Sc2ccc(N)cc2)cc1 (stereo not drawn)	PfHsp90 set2 107 (no result: esBAF inh, MITF TRPM1 HTS)
Cc1ccc(N(Cc2cc3cccc(C)c3[nH]c2=O)S(=O)(=O)c2ccccc2)c(C)c1	none (no result: Wnt act)
O=C(CSC(=S)N1CCSCC1)c1ccccc1	none (no result: esBAF inh)
COc1ccc(/C=C/C(=O)Nc2cc(C)nn2-c2nc3ccccc3[nH]2)cc1	MITF TRPM1 HTS 92 (no result: esBAF inh)
COc1cccc(C2=NOC(C(=O)NCc3ccccc3)C2)c1 (stereo not drawn)	Glyco luc inh inconclusive (no result: Vif imaging, Wnt act)
O=C(Nc1nnc(-c2ccc(F)cc2)o1)c1cc(Cl)sc1Cl	PfHsp90 set2 80
COc1ccc(C)cc1C(=O)CCC(=O)Nc1ccccc1N1CCOCC1	none
CNc1nc2c(Cl)cc(Cl)cc2s1	none (no result: esBAF inh, MITF TRPM1 HTS)
Cc1ccccc1NC(=O)c1ccc(NC(=O)c2ccco2)cc1	none (no result: Vif imaging, Wnt act)
COc1ccc(-c2cc(-c3ccccc3O)[nH]n2)cc1	none (no result: esBAF inh, Wnt act)
COCCN(C(=O)c1csnn1)C(C(=O)NC1CCCC1)c1ccccc1 (stereo not drawn)	none
O=C1CC(c2ccccc2)=NN1c1nc(-c2ccccc2)cs1	PfHsp90 set2 92.2 (no result: esBAF inh)
CC(=O)c1ccc(NC(=O)CNCc2cccs2)cc1	esBAF inh 54
COc1ccc(NC(=O)CN(C)S(=O)(=O)c2ccc(Br)s2)cc1	none
C[C@@H]1CN([C@H](C)CO)C(=O)c2cccc(NC(=O)c3nc4ccccc4s3)c2O[C@H]1CN(C)S(C)(=O)=O	none (no result: Vif imaging, MITF TRPM1 HTS, Wnt act, PfHsp90 set2, Glyco luc inh)
CC(=O)Oc1cc2c(cc1OC(C)=O)C(=O)CCCC2	Vif imaging 57.2 (no result: MITF TRPM1 HTS, PfHsp90 set2)
COc1ccc(S(=O)(=O)Nc2cc3c(C(C)=O)c(C)oc3c3ccccc23)cc1	Vif imaging 102
O=C(CSc1ncccn1)c1ccccc1Br	esBAF inh 41 (no result: Vif imaging, Wnt act)
CC(C)N1CCC2(CC1)N=C(c1ccc3c(c1)OCO3)CC(c1cc(Cl)ccc1O)N2 (stereo not drawn)	PfHsp90 set2 120 (no result: esBAF inh, Wnt act)
O=C(COC(=O)c1cccs1)Nc1ccccc1C(F)(F)F	none (no result: esBAF inh, MITF TRPM1 HTS)
COc1ccccc1OCC(=O)Nc1nnc(C2CCCC2)s1	none
CSc1nc2sc3c(c2c(=O)n1C)CCCC3	esBAF inh 45 (no result: Wnt act)
CCOC(=O)c1c(C)[nH]c(C)c1C(=O)COC(=O)c1cccc(C)c1O	none (no result: Wnt act, PfHsp90 set2)
CCOC(=O)COn1c(=O)c(-c2cc3ccccc3o2)[n+]([O-])c2ccccc21	esBAF inh 52 (no result: MITF TRPM1 HTS, PfHsp90 set2)
C=CCNC(=O)C1CC1(c1cccc(C)c1)c1cccc(C)c1 (stereo not drawn)	Wnt act 42 (no result: esBAF inh, MITF TRPM1 HTS, PfHsp90 set2)
O=C(O)c1ccc(NC(CSCc2ccccc2F)C(=O)O)c([N+](=O)[O-])c1 (stereo not drawn)	none (no result: esBAF inh)
COCCSc1ccccc1C(=O)Nc1ccc(Br)cc1	none (no result: esBAF inh)
O=C1CC(c2ccco2)Sc2nc3ccccc3n21 (stereo not drawn)	Wnt act 46.5
C(=N\Nc1nc2ccccc2[nH]1)/c1ccccc1	esBAF inh 55
COc1cccc(N2CCN(S(=O)(=O)c3c(C)[nH]c(C)c3C(=O)N3CCCCC3)CC2)c1	none
CCCCCCC(=O)N(O)C1CC(=O)N(Cc2ccccc2)C1=O (stereo not drawn)	Glyco luc inh 49 (no result: MITF TRPM1 HTS)
CCCOc1ccc(-c2c(=O)n(OCC(=O)OCC)c3ccccc3[n+]2[O-])cc1	esBAF inh 70 (no result: MITF TRPM1 HTS)
CCN(CC)C1CC(=O)N(c2ccc(Br)cc2)C1=O (stereo not drawn)	PfHsp90 set2 112.1
O=C(Nc1cccnc1Cl)c1cc(-c2ccco2)on1	esBAF inh 46, Wnt act 59 (no result: MITF TRPM1 HTS, PfHsp90 set2)
C[C@@H]1CN([C@@H](C)CO)C(=O)c2cc(NC(=O)c3ccncc3)ccc2O[C@@H](C)CCCCO[C@H]1CN(C)C(=O)Nc1ccc(C(F)(F)F)cc1	none (no result: Vif imaging, MITF TRPM1 HTS, Wnt act, PfHsp90 set2, Glyco luc inh)
Cc1ccc(CNS(=O)(=O)c2cc3c4c(c2)C(C)C(=O)N4CCC3)cc1 (stereo not drawn)	none
Cc1ccc(N2Cc3ccccc3C2=S)cc1	esBAF inh 72.8
COc1ccccc1-c1ccc(NC2CCCCC2)nn1	MITF TRPM1 HTS 83 (no result: esBAF inh, Wnt act)
O=C(NC(=S)NNC(=O)c1cnccn1)c1ccc(F)cc1	none (no result: esBAF inh, Vif imaging)
